Only some compounds are listed: those with a hit (about 4.2% of all), similar ones and a draw of the others.
esBAF inh = Bmi1 luciferase reporter increase in mESCs, primary screen, esBAF inhibitor project, mouse ES cells, Bmi1 luciferase knock-in, single point | 24 h; 100% = twice the neutral-well signal | 350,000 compounds, 2% hits | AID 602393, 2012 | reporter increase, % at 12.5 µM; in the data active = activation above about 40%; inconclusive = no clear call, values can overlap the other calls;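 also: 0% = median of the plate's neutral control wells and 100% = double that signal; a rise in the Bmi1 reporter signal indicates esBAF inhibition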
ssDAF-12 act = S. stercoralis DAF-12 nuclear receptor activators, primary screen, cell-based, luminescence, HEK293, GRIP1 co-expression, lit1-tk-luc; HEK293 ssDAF-12/GRIP1 lit1-tk-luc reporter; % of 3 µM dafachronic acid response; activation, % at 6.8 µM; AID 652126, 2013; 370,000 compounds, 1% hits; Nuclear hormone receptor DAF-12 (Strongyloides stercoralis);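 active = activation above the mean over all tested compounds plus 3 SD, cut at about 0.9% in these data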;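 also: 0% = DMSO-only wells and 100% = 3 µM delta7-dafachronic acid wells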
Wnt act = Wnt/beta-catenin pathway activators, primary screen, cell-based, plate reader, single point; Wnt/beta-catenin reporter cell assay, activator; activation, % at 9.35 µM; 300,000 compounds, 1.2% hits; in the data active = activation above about 30%, passing the limit was not always enough; inconclusive = no clear call, values can overlap the other calls;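 also: 0% = neutral control wells and 100% = positive control wells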
DAX1 inh = DAX1 (NR0B1) inhibitors on StAR promoter, primary screen, cell-based, luminescence, SF-1 (NR5A1), full-length DAX-1; inhibition, % at 6.8 µM; HEK293T StAR-luciferase reporter, SF-1/DAX-1 repression relief; 370,000 compounds, 1.1% hits; AID 652010, 2013;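 active = inhibition above the mean over all tested compounds plus 3 SD, cut at about 3.6% in these data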;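 also: 0% = DAX-1 cells with DMSO and 100% = cells lacking DAX-1 with DMSO; higher inhibition means more luminescence from relief of DAX-1 repression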
hcDAF12 agonist = H. contortus DAF-12 nuclear receptor activators, primary screen, cell-based, luminescence, HEK293, lit1-tk-luc reporter | HEK293 hcDAF-12 lit1-tk-luc reporter; 0% DMSO, 100% Δ7-dafachronic acid | activation, % at 6.8 µM | 370,000 compounds, 1.4% hits;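 active = activation above the mean of all tested compounds plus 3 SD, cut at about 5.5% in these data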;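 also: 100% = response to 3 µM Δ7-dafachronic acid high control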
hgDAF12 agonist = H. glycines DAF-12 receptor agonists, primary screen, cell-based, luminescence, HEK293, GAL4 fusion, UAS-luciferase | Nuclear hormone receptor DAF-12 (Heterodera glycines), GAL4 fusion | HEK293 GAL4-hgDAF12 UAS-luciferase reporter, agonist luminescence; normalized to butyrate control | activation, % at 6.8 µM | 370,000 compounds, 1.8% hits | AID 687014, 2013;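 active = activation above a cutoff set at the mean of all screened compounds plus 3 SD, cut at about 10% in these data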;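 also: 0% = DMSO wells and 100% = sodium butyrate wells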
Active calls of the source: *; ? = inconclusive; . = no result given.

SMILES	esBAF inh	ssDAF-12 act	Wnt act	DAX1 inh	hcDAF12 agonist	hgDAF12 agonist
COc1ccc(OCc2cccc(C(=O)Nc3cc(C)on3)c2)cc1	-37.1	0.2	1.8	2.2	3.9	10.3
O=C(Cc1ccccc1)NCc1ccc2c(c1)OCO2	20.3	-0.7	.	0.5	0.8	6.2
OCCNc1nc(-c2ccccc2)nc2ccccc12	.	1.1*	0.5	-0.5	0.7	5.1
CO[C@@H]1CN(C)C(=O)c2ccc(NC(C)=O)cc2OC[C@H](C)N(CC2CCCCC2)C[C@H]1C	-2.1	.	.	.	.	.
CCOc1ccc(CNc2ccc3c(c2)ncn3C)cc1	.	-0.1	24.7	0.2	-0.3	0.8
CC(CN1CCOCC1)OC(=O)c1ccc2c(c1)OCCO2 (stereo unspecified)	18.0	-0.2	5.0	1.0	4.2	10.7*
CSc1nccc(N/N=C/c2ccccc2)n1	52.2	0.4	37.1*	0.2	1.7	10.9*
O=C(C[C@H]1CC[C@@H](NC(=O)C2CC2)[C@H](CO)O1)NCc1ccccc1Cl	0.3	.	.	.	.	.
Nc1ccccc1SCC(=O)Nc1ccc2c(c1)OCCO2	31.9	0.3	-1.0	0.1	3.6	4.5
O=C1c2ccccc2C(=O)N1CCC#Cc1ccc2cc(CCCO)oc(=O)c2c1	-5.9	-1.4	-0.3	0.6	-1.6	-1.5
COC(=O)[C@]12CCCCC=C1N(Cc1ccc3c(c1)OCO3)C(=O)[C@H](CC(=O)NCC1CCCCC1)C2	.	-1.3	-2.0	4.1*	-0.1	3.1
O=C(Nc1ccc(CN2CCOCC2)cc1)c1ccc(Cl)cc1	44.4*	-1.6	11.6	-0.9	-1.6	2.1
CC(C)(C)C(=O)O/N=C(\N)c1ccc(-c2csnn2)cc1	84.2*	0.3	53.2*	1.4	2.9	10.3
O=C([C@@H]1[C@@H](CO)[C@@H]2Cn3c(ccc(-c4ccncc4)c3=O)[C@@H]2N1CCC(F)(F)F)N1CCCCC1	-6.0	.	.	.	.	.
COC(=O)c1sc(NC(=O)COc2ccccc2OC)nc1C	-9.3	-1.9	.	0.2	0.4	-0.2
C[C@@H]1CCCCO[C@@H](CN(C)C(=O)c2ccccc2)[C@H](C)CN([C@H](C)CO)C(=O)c2cc(NS(=O)(=O)c3cccs3)ccc2O1	4.9	.	.	.	.	.
O=[N+]([O-])c1ccc(NN=Cc2cccc3ccccc23)nc1	.	-1.4	-1.9	-0.7	-1.1	1.4
CO[C@H]1CN(C)C(=O)c2cc(NC(=O)Nc3ccccc3F)ccc2OC[C@H](C)NC[C@@H]1C	4.9	.	.	.	.	.
COCC(=O)Nc1ccc2c(c1)OC[C@H](C)N(Cc1cc(F)ccc1F)C[C@@H](C)[C@@H](OC)CN(C)C2=O	-2.0	.	.	.	.	.
CC(=O)c1csc(Nc2ccccc2Cl)n1	.	-0.6	1.3	0.4	1.3	6.9
O=C1C2CCC(C2)C1CN1CCOCC1 (stereo unspecified)	15.8	1.8*	-3.7	0.2	2.7	-2.1
C[C@H](CO)N1C[C@H](C)[C@@H](CN(C)C(=O)Nc2cccc3ccccc23)OCc2cnnn2CCCC1=O	-4.0	.	.	.	.	.
CCOc1ccc(CCNC(=O)COC(=O)Cc2c[nH]c3ccccc23)cc1OCC	-7.7	1.3*	2.1	-3.9	4.4	4.6
O=C(C[C@H]1C[C@H]2c3cc(NC(=O)Cc4ccncc4)ccc3O[C@H]2[C@@H](CO)O1)NCc1cccnc1	-7.2	.	.	.	.	.
CCC(=O)Nc1ccc2c(c1)OC[C@@H](C)N(CCc1ccccc1)C[C@@H](C)[C@@H](OC)CN(C)C2=O	-9.6	.	.	.	.	.
SMILES	esBAF inh	ssDAF-12 act	Wnt act	DAX1 inh	hcDAF12 agonist	hgDAF12 agonist
COCCn1c(C)cc(C(=O)COC(=O)c2ccccc2Br)c1C	-80.2	-3.9	-7.5	-4.6	-7.0	-17.9
CC1CCCCC1NC(=O)c1cc2ccccc2o1 (stereo unspecified)	.	-0.6	1.6	0.3	2.2	10.6*
CCOc1ccc2[nH]cc(C(=O)NCCc3ccccc3)c(=O)c2c1	4.4	-1.5	-1.1	-1.1	-2.7	-0.1
Cc1noc(C)c1S(=O)(=O)N(C)C[C@H]1OCCCC[C@@H](C)Oc2ccc(NC(=O)Nc3ccccc3)cc2C(=O)N([C@@H](C)CO)C[C@H]1C	-4.7	.	.	.	.	.
O=c1oc(CCCO)cc2ccc(C#Cc3ccsc3)cc12	66.7*	-1.0	46.1*	0.2	1.7	3.0
O=C(COc1ccc2ccccc2c1Br)N1CCCCC1	76.0*	.	.	.	.	.
CC(=O)Nc1ccc(NC(=O)c2ccc(-c3ccccc3Cl)o2)cc1	42.9*	-1.2	4.0	1.4	-1.1	2.8
CC(C)Sc1nc2ccccc2n1CC(N)=O	-2.0	-1.3	44.3*	-0.5	-2.1	-1.0
CCCN1C[C@@H](C)[C@@H](OC)CN(C)C(=O)c2cc(NC(=O)CC)ccc2OC[C@H]1C	-2.1	.	.	.	.	.
O=C(N/N=C/c1ccc(N2CCOCC2)cc1)c1ccccn1	.	-0.1	35.7*	1.2	2.4	7.8
OC(c1ccc(F)cc1)c1ncc(-c2ccccc2F)[nH]1 (stereo unspecified)	?	0.2	1.9	2.6	2.0	11.2*
CC1CCN(c2ccc(C(=O)NCc3cccs3)cn2)CC1	58.7*	-1.4	.	0.8	-0.3	6.0
CN1CCN(C(=O)C[C@H]2CC[C@H](NC(=O)c3ccc4c(c3)OCO4)[C@@H](CO)O2)CC1	-2.3	.	.	.	.	.
O=C(C[C@H]1CC[C@@H](NC(=O)Cc2ccccn2)[C@H](CO)O1)NCCCN1CCOCC1	0.3	.	.	.	.	.
C[C@@H]1CN([C@@H](C)CO)C(=O)Cc2cc(NS(C)(=O)=O)ccc2O[C@@H]1CN(C)C(=O)Nc1ccc2c(c1)OCO2	8.7	.	.	.	.	.
O=C(c1ccccc1F)N1C[C@H]2[C@@H](c3ccccc31)[C@H](CO)N2C(=O)c1ccccc1	-5.6	.	.	.	.	.
O=C(Oc1ccc2ccccc2c1Br)N1CCCCCC1	4.0	-0.8	.	2.8	6.5*	-0.5
CSc1ccccc1NC(=O)c1ccc(Br)o1	51.7*	-0.1	6.5	0.4	0.6	8.5
COc1ccc(NC(=O)N2CCCCN3[C@H](CO)[C@@H](c4ccc(C5=CCCCC5)cc4)[C@H]3C2)cc1	-2.7	.	.	.	.	.
O=C(COC(=O)/C=C/c1ccccc1)NCCC1=CCCCC1	.	-2.0	-2.2	-0.3	-1.9	1.1
Cc1c(C(=O)NCc2cccnc2)sc2nc(-c3ccccc3)cn12	66.5*	-1.7	6.9	3.1	-0.7	1.9
CCOc1ccc(NC(=O)c2ccccc2SC)cc1	45.7*	-0.8	-0.6	0.7	-1.7	2.9
CCC(=O)N[C@H]1C=C[C@@H](CC(=O)NCc2cc(F)cc(F)c2)O[C@@H]1CO	1.3	.	.	.	.	.
COc1ccc(-c2csc(N3CCSCC3)n2)cc1	46.6*	-0.7	?	0.9	0.5	4.8
